Experimental data reported in PubChem BioAssay (NCATS).
Results filed as inconclusive are left out. Activity calls are given as the source filed them. The call rests on the fitted dose curve; in most records, active means well fitted inhibition curve with a large enough effect; inconclusive means small, poorly fitted or top-dose-only effect; inactive means no such curve, though single readings can be large or run the other way.

Test: qHTS Screen of the MIPE 4.0 Collection Against Ewings Sarcoma (TC71) (AID 1259253); further: nearly all actives have a fitted effect of over 40% in size;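 on viability (% of DMSO): 100% = DMSO-treated cells and 0% = medium-only wells without cells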
Details: TC71 Ewing sarcoma viability, CellTiter-Glo, 48 h; series mostly up to 45.8 µM; viability (% of DMSO): at the top concentration
Method in brief: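 Viability screen: 48 h incubation at 37C, 95% humidity, 5% CO2 with serially titrated compound, followed by CellTiter-Glo readout.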
Potency means the concentration at half of the fitted maximal effect.

**Q.** With `Cc1cnc(CNC(=O)c2c(=O)c3ccc(N4CCCN(C)CC4)nc3n3c2sc2ccccc23)cn1` as the compound, how does the Potency read?
**A.** 7.24 µM (active)

**Q.** Which Potency does the source give for `CCC[C@H](N[C@@H](C)C(=O)N1[C@@H]2CCCC[C@H]2C[C@H]1C(=O)O)C(=O)OCC` here?
**A.** 14.8 µM (active)

**Q.** Which “viability (% of DMSO)” value does the source give for `CCn1c(-c2nonc2N)nc2cncc(CNC3CCNCC3)c21` here?
**A.** 107% (inactive)

**Q.** With `Cn1c(=O)c(-c2c(Cl)cccc2Cl)cc2cnc(Nc3cccc(C(=O)O)c3)nc21` as the compound, how does the “viability (% of DMSO)” value read?
**A.** 99.5% (inactive)

**Q.** With `O=C1NC(=O)C(c2cnc3ccccn23)=C1c1cn2c3c(cccc13)CN(C(=O)N1CCOCC1)CC2` as the compound, how does the Potency read?
**A.** 23.5 µM (active)

**Q.** For `Cc1c(-c2cccc3c(CCCOc4cccc5ccccc45)c(C(=O)O)n(Cc4cccnc4)c23)c(COc2ccc(N3CCN([S+](=O)([O-])N(C)C)CC3)cc2)nn1C`, which Potency is on record?
**A.** 20.9 µM (active)

**Q.** For `O=C(Nc1cccc(C(F)(F)F)c1)Nc1cc(S(=O)(=O)NC2CC2)ccc1-c1ccsc1`, which Potency is on record?
**A.** 20.9 µM (active)

**Q.** For `CC(=O)NCCC(=O)N[C@@H](CCC(N)=O)C(=O)N[C@@H](CO)C(=O)N[C@@H](CCC(N)=O)C(=O)N[C@@H](CCC(N)=O)C(=O)N[C@H](C(=O)N[C@@H](Cc1ccccc1)C(=O)N[C@]1(C)CCCCCCC=CCCC[C@@](C)(C(=O)N[C@@H](CCC(N)=O)C(=O)N[C@@H](CC(N)=O)C(N)=O)NC(=O)[C@H](CC(C)C)NC(=O)[C@H](CC(C)C)NC(=O)[C@@H](CCCNC(=N)N)NC(=O)[C@H](Cc2c[nH]c3ccccc23)NC(=O)[C@H](CC(C)C)NC(=O)[C@H](CC(N)=O)NC1=O)[C@H](C)O`, which Potency is on record?
**A.** 20.9 µM (active)
